Laboratory results taken from PubChem BioAssay AID504840 (Johns Hopkins Ion Channel Center, 2011).
Hit rate of the full screen: of about 1,500 compounds, about 890 (59%) were called active.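 Rule for the calls: active = inhibition of the choline-evoked signal at any tested dose together with a fitted dose-response curve; inactive = no inhibition at any dose or no curve.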 The set was probably picked from earlier hits. Only a sample is shown. Potency and affinity values are given separately.

Target: High affinity choline transporter 1 (Homo sapiens) (UniProt Q9GZV3)
Sequence (Q9GZV3 whole entry, looked up): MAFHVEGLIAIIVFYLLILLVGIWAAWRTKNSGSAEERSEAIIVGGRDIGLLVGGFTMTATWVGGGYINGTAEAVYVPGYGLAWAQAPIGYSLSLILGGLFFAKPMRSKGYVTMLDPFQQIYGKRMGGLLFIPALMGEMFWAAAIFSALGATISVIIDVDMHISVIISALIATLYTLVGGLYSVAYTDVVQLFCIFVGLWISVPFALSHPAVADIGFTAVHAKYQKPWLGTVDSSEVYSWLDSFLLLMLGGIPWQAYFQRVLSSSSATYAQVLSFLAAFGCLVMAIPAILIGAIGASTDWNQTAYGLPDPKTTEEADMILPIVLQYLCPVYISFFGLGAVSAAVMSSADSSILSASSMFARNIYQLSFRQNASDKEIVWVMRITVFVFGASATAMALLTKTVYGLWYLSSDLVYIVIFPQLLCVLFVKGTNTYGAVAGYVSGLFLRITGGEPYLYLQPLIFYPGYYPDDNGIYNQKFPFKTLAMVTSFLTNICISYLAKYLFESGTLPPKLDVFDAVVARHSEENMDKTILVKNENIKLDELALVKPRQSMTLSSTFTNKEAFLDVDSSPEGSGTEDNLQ
Experiment: human choline transporter blockers, potency – cell-based, 5-point CRC, membrane potential dye, dose response (AID 504840)
Conditions: HEK293-CHT, choline-induced depolarization, CHT with LV-to-AA double alanine mutation; series mostly up to 37 µM

outcome, inactive:
COC(=O)C1=C(N)Oc2cc(C)n(CCc3ccccc3)c(=O)c2C1c1cccnc1 (stereo unspecified), CC(OC(=O)c1cc2sccc2n1C)C(=O)NC(C)(C)C (stereo unspecified), COc1ccc(N2CCN(CC(=O)Nc3c(C)cc(C)cc3C)CC2)cc1, CN(C)c1ccc(Nc2c3c4c(cccc4n(C)c2=O)C(=O)c2ccccc2-3)cc1, CC(=O)c1cc2c(cc1NC(=O)CCNC(=O)c1ccccc1Cl)OCO2, CCCCOC(=O)c1ccc(NC(=O)c2cc(Cl)c(Cl)cc2C(=O)O)cc1, CCCCNS(=O)(=O)c1ccc(NC(=O)Cc2ccccc2[N+](=O)[O-])cc1, O=C(CC(=O)c1c(F)cccc1Cl)c1ccccc1O, Cc1ccc2[nH]c3c(c2c1)CN(C(=O)CN1CCN(Cc2ccc4c(c2)OCO4)CC1)CC3, CCOc1[nH]c(/N=C/c2ccco2)c(C#N)c1C#N, CC(C)(C)C(=O)N1CCN(c2ccc(NC(=O)c3ccc4c(c3)OCCO4)cc2)CC1, COc1ccc(C(=O)NC(=S)NNC(=O)CCc2ccccc2)cc1, Cc1ccc(CNC(=O)N[C@@H](Cc2ccccc2)C(=O)O)cc1, CC1=C(C(=O)OC(C)C)C(c2ccc(Br)s2)NC(=O)N1C (stereo unspecified), COC(=O)CCCCCN1C(=O)NC(C2CC2)C(C(=O)OCc2ccccc2)=C1C (stereo unspecified), CCOC(=O)c1cnc2c(Cl)cc(Cl)cc2c1NCCOCCO, O=C(CS(=O)(=O)Nc1ccc(F)cc1Cl)Nc1ccc(F)cc1Cl, CC(C(=O)NC1CCS(=O)(=O)C1)N1C(=O)/C(=C/c2ccc(Cl)cc2)SC1=S (stereo unspecified), Cc1ccc(S(=O)(=O)NCCC(=O)NC(C)CCc2ccccc2)cc1 (stereo unspecified), Cc1n[nH]c(=O)c2c(NC(=O)CSc3nc4ccccc4c(=O)n3C(C)C)oc(C)c12, CC(C)n1c(=S)[nH]c2cc(Cl)ccc21, CCn1cc(C(=O)N(CCC(C)C)c2c(N)n(Cc3ccccc3)c(=O)[nH]c2=O)c(=O)c2ccc(C)nc21, Fc1ccc(-c2nc3c(-c4ccc(F)cc4)cnn3cc2CCN2CCOCC2)cc1, CN1CCN(c2ccc(NC(=O)c3ccc(Cl)cc3Cl)cc2)CC1, CSC1=C(C#N)C(c2ccncc2)C(C(=O)Nc2ccccc2)=C(C)N1 (stereo unspecified), CCN(CCNC(=O)CN1CCN(Cc2ccc(Cl)cc2)C1=O)c1ccccc1, Cc1ccccc1Nc1c(-c2ccncc2)nc2ccc(Br)cn12, Cc1ccc(NC(=S)Nc2ccc(F)cc2)cc1C, Cc1ccc(NC(=S)Nc2cccc3cnccc23)cc1C, COc1ccc([N+](=O)[O-])c(S(=O)(=O)c2ccccc2)n1, COc1ccc(OCc2cccc(C(=O)Nn3cc([N+](=O)[O-])cn3)c2)cc1, Cc1cc2c(ncn2Cc2ccccc2)c([N+](=O)[O-])c1C, CC(C)c1cc(C(=O)NNC(=S)NC2CCCCC2)cs1, CCN(CC)S(=O)(=O)c1ccc(/C=C/C(=O)NC2CCCCC2)cc1, COc1ccc(S(=O)(=O)N2CCC(C(=O)N3CCc4ccccc4C3)CC2)cc1, O=C(CCc1ccc(S(=O)(=O)N2CCOCC2)cc1)N1CCc2ccccc2C1, CNCC(O)c1ccc(O)c(O)c1 (stereo unspecified), C#CC[N+](CC)(CC)CC#Cc1ccccc1, Cc1cc(=O)[nH]c(SCC(=O)/C=C2\N(C)c3ccccc3C2(C)C)n1, CC(=O)Oc1ccc(C(=O)Nc2ccc(S(=O)(=O)NCC3CCCO3)cc2)cc1 (stereo unspecified), Cn1cnnc1Sc1ccc(C(=O)NCCC(c2ccccc2)c2ccccc2)cc1[N+](=O)[O-], COc1cc(C(=O)NC(=S)NNC(=O)[C@H]2C[C@@H]2c2ccccc2)cc(OC)c1OC, O=C(Nc1ncc([N+](=O)[O-])s1)C1CC(=O)N(c2ccc(F)cc2)C1 (stereo unspecified), Cc1ccc(N2CC(C(=O)Nc3ncc([N+](=O)[O-])s3)CC2=O)cc1 (stereo unspecified), CCCCCC(=O)c1ccc(O)cc1O, CCN(CC)CCCNC(=O)c1cn(CC)c2ccc(S(=O)(=O)N(C)C3CCCCC3)cc2c1=O, CCCCn1c(SCc2nnc(-c3ccccc3)o2)nc2c1c(=O)n(C)c(=O)n2C, Cn1nc(C(=O)NCCCN2CCCCC2)c2c1-c1ccccc1SC2, CC1CCCC(C)N1CCCNC(=O)c1ccc2c(c1)NC(=O)c1ccccc1S2 (stereo unspecified), CCCCCCCCCCCCN1[C@@H](CC(=O)O)c2cc(C(F)(F)F)ccc2S1(=O)=O, CN(Cc1ccccc1F)C(=O)CCCNC(=O)c1ccc(Cl)cc1, Cn1c2ccccc2c(=O)c2c(O)cccc21, O=C(c1cnn2c(C(F)(F)F)cc(-c3cccs3)nc12)N1CCN(Cc2ccccc2)CC1, C#CCNc1c2c(nc3ncnn13)CC(C)CC2 (stereo unspecified), CC(C)Cn1c(N)c(C(=O)COC(=O)CCNS(=O)(=O)c2ccccc2)c(=O)n(C)c1=O, Cc1ccccc1OCCC(=O)OCC(=O)c1c(N)n(CC(C)C)c(=O)n(C)c1=O, CCc1c(C)nc2ncnn2c1NCCc1ccc(Cl)cc1, CCn1c(N2CCN(S(=O)(=O)c3ccc(OC)cc3)CC2)nc2ccccc21, O=C(C1CCN(S(=O)(=O)c2ccc3ccccc3c2)CC1)N1CCN(c2ncccn2)CC1, O=C(COc1ccccc1/C=C1\SC(=O)NC1=O)Nc1ccccc1, CCN(CC)C(=O)CSc1nc2ccc(NC(=O)CSc3nccn3C)cc2s1, Cc1ccc2c(c1)N(S(=O)(=O)c1ccc(CN3C(=O)c4cccnc4C3=O)s1)CCO2, O=C(Cn1nc(-c2ccccc2)ccc1=O)NCc1ccc(F)cc1, O=[N+]([O-])c1cc(-c2ncccn2)c([N+](=O)[O-])s1, Cc1cc(C(=O)CSc2n[nH]c(N)n2)c(C)n1-c1ccc(F)cc1, Cn1c(CN2CCCC2)c(C#N)c2ccccc21, NS(=O)(=O)c1ccc(CCNCc2cc(Cl)ccc2OCc2ccccc2)cc1, Cc1cccc(NC(=O)c2ccccc2O)c1C, Cc1nnc(SC(C)C(=O)Nc2sc3c(c2C#N)CCCC3)[nH]c1=O (stereo unspecified), CCOC(=O)C1CCN(C(=O)CSCc2nc(-c3ccc(OCC)cc3)oc2C)CC1, Cc1nc([N+](=O)[O-])c(Br)n1Cc1ccccc1
